About 79,000 compounds went through this panel and 15% of them were active in at least one assay; those are over-represented in the sample as a whole. Calls of active or inactive are those of the source. Cut-off read from the data, not from the text of the source: active = growth inhibition above about 70%; inactive = the rest. Where a SMILES comes first, the peptide text is derived from it. The star is where a group is joined. Cbz = O=C(OCc1ccccc1)*
Legend:
[1] = NCI Yeast Anticancer Drug Screen. Data for the rad50 strain (AID 155);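 note: 0% = growth of vehicle-only cultures of the same strain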; settings: S. cerevisiae rad50 strain growth inhibition; at 50.0 µM; hits give high values
Procedure, shortened: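 Genetically altered yeast (DNA repair pathway); compound treatment; growth inhibition vs vehicle ctrl.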

[2] = NCI Yeast Anticancer Drug Screen. Data for the mec2-1 strain (AID 157); settings: S. cerevisiae mec2-1 strain, at 50.0 µM, hits give high values
Procedure, shortened: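 Readout is yeast growth inhibition, normalised to vehicle-treated controls, in the mec2-1 strain exposed to compound.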

[3] = NCI Yeast Anticancer Drug Screen. Data for the sgs1 mgt1 strain (AID 161);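 note: 0% = growth of cultures given vehicle only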; settings: S. cerevisiae sgs1 mgt1 strain, at 50.0 µM, hits give high values
Procedure, shortened: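 Yeast cells carrying a defined DNA-repair defect were exposed to test compounds. Growth inhibition was measured relative to vehicle-treated controls.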

[4] = NCI Yeast Anticancer Drug Screen. Data for the cln2 rad14 strain (AID 165);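 note: 0% = growth equal to vehicle treated cultures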; settings: S. cerevisiae cln2 rad14 strain, at 50.0 µM, hits give high values
Procedure, shortened: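 Relative to vehicle controls, growth inhibition of compound-treated cln2 rad14 yeast was recorded.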

[5] = NCI Yeast Anticancer Drug Screen. Data for the bub3 strain (AID 167); settings: S. cerevisiae bub3 mutant strain, at 50.0 µM, hits give high values
Procedure, shortened: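 Yeast carrying a defined mutation is treated with each compound, and growth is compared with that of vehicle-exposed cells to give inhibition.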

[6] = NCI Yeast Anticancer Drug Screen. Data for the mlh1 rad18 strain (AID 175); settings: S. cerevisiae mlh1 rad18 strain growth inhibition; at 50.0 µM; hits give high values
Procedure, shortened: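 Test agents were incubated with a yeast strain of defined genotype (DNA damage repair defect). Inhibition of growth was derived by comparison with vehicle-exposed cultures.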

Measured: growth inhibition

COC(=O)CCC(N)C(=O)NC(Cc1ccccc1)C(=O)NC(C)C(=O)NC1C(O)OC(CO)C(O)C1O (stereo unspecified)
inactive: [1] 3.95% | [2] 15.8% | [3] 4.75% | [4] -0.65% | [5] -7.6% | [6] -5.6%

c1ccc(CNC2Cc3ccccc3C2)cc1
inactive: [1] 19.6% | [2] -10.7% | [3] 0.55% | [4] -36.1% | [5] -11.7% | [6] -2.4%

COc1ccc(-n2c(=O)c(N=Nc3ccc(Cl)cc3)c(O)n(-c3ccc(I)cc3)c2=S)cc1
inactive: [1] 49.8% | [2] 5.45% | [3] 33.4% | [4] -3.7% | [5] 0.8% | [6] 22.4%

O=C(O)CCCCn1cnc2c(=S)nc[nH]c21
inactive: [1] -6.1% | [2] -5.85% | [3] -13.7% | [4] -7.3% | [5] -44% | [6] -5%

Fc1ccc(-c2ncc(-c3ccccc3)o2)cc1
inactive: [1] 0.95% | [2] -22.9% | [3] 5.45% | [4] 0.05% | [5] -14.8% | [6] -12.9%

N#CC1(Cl)CC2CC1C1N=NN(c3ccccc3)C21 (stereo unspecified)
inactive: [1] -24.6% | [2] -15.3% | [3] -0.25% | [4] -58% | [5] 25.6% | [6] 0.75%

S=C=NC12CC3CC(CC(C3)C1)C2
inactive: [1] -2% | [2] 0.6% | [3] 0.65% | [4] 15.1% | [5] -4.05% | [6] -15.5%

COc1ccc(CC2COC(=O)C2Cc2ccc(OC)c(OC)c2)cc1OC (stereo unspecified)
inactive: [1] 6.35% | [2] 5.95% | [3] -17.6% | [4] -11.6% | [5] 8.1% | [6] 12.8%

CC1([N+](=O)[O-])COC2(CCCC2)OC1
inactive: [1] 26.4% | [2] 12.2% | [3] 4.75% | [4] -21.8% | [5] -12.9% | [6] 33.6%

Cc1cc(S(=O)(=O)O)cc(C(C)(C)C)c1O
inactive: [1] -15.6% | [2] -11.4% | [3] 6.3% | [4] 6.25% | [5] -2.45% | [6] -20.6%

O=C1CCCS(=O)(=O)CCC1
inactive: [1] 7.4% | [2] 11.5% | [3] -8.2% | [4] -3.5% | [5] 0.9% | [6] 54.1%

C=C(C)CN(C#N)CC(=C)C
inactive: [1] -15.2% | [2] 10.6% | [3] 6.35% | [4] -17.2% | [5] -3.95% | [6] 3.45%

O=S(=O)(O)c1cc(I)c(O)c2ncccc12
inactive: [1] 18.5% | [2] 1% | [3] -1.05% | [4] -67.8% | [5] 19.4% | [6] 45.4%

CCOc1ccc(/C=C2\N=C(c3cccc(Cl)c3)OC2=O)cc1
inactive: [1] 12.2% | [2] 15.3% | [3] 22.1% | [4] 19.6% | [5] 17.2% | [6] 13.7%

N#CCCN(CCC#N)c1ccc(/C=C2\N=C(c3cc([N+](=O)[O-])ccc3Cl)OC2=O)cc1
inactive: [1] -8.15% | [2] 13.9% | [3] -16.4% | [4] 25% | [5] 4.85% | [6] -7.15%

COC(=O)[C@@H]1[C@H](O)CC[C@H]2[C@@]1(C)CC[C@@H](C)[C@]2(COC(C)=O)CC(=O)c1ccoc1
inactive: [1] -27.1% | [2] -32.2% | [3] -37% | [4] -27.1% | [5] -47.9% | [6] -45.8%

Cc1nc2ccccc2n1CCC(N)=O
inactive: [1] 24.6% | [2] -2.1% | [3] 6.1% | [4] 12.3% | [5] -26.9% | [6] -2.35%

CC(C)CC(NC(=O)C(CO)NC(=O)OCc1ccccc1)C(=O)NC(Cc1ccc(O)cc1)C(N)=O (stereo not drawn) (Cbz-Ser-Leu-Tyr-NH2; configuration not given here)
inactive: [1] 47.5% | [2] -8.05% | [3] 27.6% | [4] 4.9% | [5] 3.95% | [6] 13.7%

O=NNc1ccnc(-c2cc(NN=O)ccn2)c1
inactive: [1] 22.2% | [2] 16.4% | [3] 6.3% | [4] -0.9% | [5] -12.5% | [6] 34%

c1ccc(C2(c3ccccc3)CCc3ccccc3O2)cc1
inactive: [1] 27.5% | [2] 15.6% | [3] 4.7% | [4] -40.5% | [5] -9.6% | [6] 31.9%

COC(=O)[C@]1(NC(=O)c2ccccc2)C[C@H]1C=O
inactive: [1] 21% | [2] 15.2% | [3] 14.4% | [4] 10.9% | [5] 9.6% | [6] -54.8%

O=S(=O)(C(c1ccccc1)C(O)(c1ccccc1)c1ccccc1)N1CCCC1 (stereo unspecified)
inactive: [1] 29.6% | [2] -0.45% | [3] 27.4% | [4] -21.8% | [5] 1.25% | [6] 22.6%

BrCCCC1CCCCC1
inactive: [1] -23.6% | [2] -41.7% | [3] -13.2% | [4] 2.1% | [5] -14.6% | [6] -14.7%

Cc1ccc2c(c1)C1(c3ccc(Cl)c(Cl)c3)Oc3ccc(C)cc3C(c3ccc(Cl)c(Cl)c3)(O2)O1
inactive: [1] 4.1% | [2] 5.15% | [3] -6.7% | [4] 2.15% | [5] 3.65% | [6] -3%

Cc1nc(N)nc(C)c1N=Nc1cc(Br)ccc1Br
inactive: [1] 26.1% | [2] -14.1% | [3] -15.4% | [4] -13.7% | [5] 0.35% | [6] -7.6%

Cc1nn(-c2nc(-c3ccccc3)cs2)c(C)c1C
inactive: [1] -6.05% | [2] -8.6% | [3] -20.6% | [4] 2.9% | [5] -0.5% | [6] -8.2%

CC1CC(C)(C)NC(C2CCC=CO2)O1 (stereo unspecified)
inactive: [1] 5.2% | [2] -3.9% | [3] -7% | [4] -20.6% | [5] -18.6% | [6] 5.9%

COc1ccc2c(c1)[n+]([O-])c(/C(C)=N/NC(N)=S)c(C)[n+]2[O-]
inactive: [1] 65.6% | [2] 12.2% | [3] 41.6% | [4] 11.4% | [5] 61% | [6] 47.1%

Nc1nc(N)c(N=Nc2ccc(S(=O)(=O)NC(=O)c3ccccc3)cc2)c(=O)[nH]1
inactive: [1] -8.4% | [2] -4.3% | [3] -6.9% | [4] -9.35% | [5] -2.55% | [6] -8.9%

CC(C)CCC[C@@H](C)[C@H]1CC[C@H]2[C@@H]3CC=C4C[C@@H](OC(=O)c5cccc6c(=O)c7ccccc7[nH]c56)CC[C@]4(C)[C@H]3CC[C@]12C
inactive: [1] 12.8% | [2] 16.1% | [3] 3.3% | [4] -4.95% | [5] -3.8% | [6] -28.9%

CN(CC(=O)O)C(=N)N
inactive: [1] -8.3% | [2] -11.8% | [3] -19.9% | [4] -2.75% | [5] -24.6% | [6] -9.2%

O=C(O)c1cc2c(c3c1CCCC3)CCC1CCCC21 (stereo unspecified)
inactive: [1] 13.2% | [2] 26.4% | [3] 33.4% | [4] -6.25% | [5] 20.8% | [6] 27.9%

CSc1c2c([nH]c(=O)c1C#N)-c1ccccc1CC2
inactive: [1] -6.5% | [2] -1.4% | [3] 4.85% | [4] 15.1% | [5] -3.65% | [6] 3.95%

O=c1[nH]c(=O)n(C2CC(O)C(CO)O2)cc1OCC1CCCCC1 (stereo unspecified)
inactive: [1] -33.9% | [2] -4.8% | [3] -13.3% | [4] 1.85% | [5] -14.4% | [6] -19.9%

C=CCN=C1NC(=O)C(CC(=O)Nc2ccc(C)cc2)S1 (stereo unspecified)
inactive: [1] -22.6% | [2] -0.25% | [3] 0.25% | [4] 17.4% | [5] 7.05% | [6] 7.65%

O=C(OCC(OC(=O)c1ccccc1)C(OC(=O)c1ccccc1)C(OC(=O)c1ccccc1)c1nn[nH]n1)c1ccccc1 (stereo unspecified)
active: [1] 73% | [2] 88.4% | [4] 86.9% | [5] 85.2% | [6] 80.5%
inactive: [3] 59.4%

Reference: PubChem BioAssay (NCI)
